p53null 39C tox: qHTS Screen for Compounds that Selectively Target Cancer Cells with p53 Mutations: Cytotoxicity of p53 Null Cells at the Nonpermissive Temperature | H1299 p53-null (neo) cells, 39C, ATPlite viability, 24 h | Potency, µM (highest dose often 46.1 µM), hits mostly cytotoxic | 55,000 compounds, 0.97% hits; further: nearly all actives have a fitted effect of over 50% in size
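Following overnight plating at 37C (600 cells/well), H1299-neo or H1299-p53A138V cells are dosed up to 46 uM. Incubation lasts 24 hr at 39C before ATP detection.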
NTMT1 inhibitor: Primary qHTS for Inhibitors of N-terminal methyltransferase 1 (NTMT1): MTaseGlo Assay. NTMT1 MTase-Glo SAH luminescence, purified enzyme. Potency, µM (highest dose often 114 µM), usual class: inhibitors. 59,000 compounds, 2.5% hits. AID 1645870, 2021; further: nearly all actives have a fitted effect of over 65% in size
Target sequence (Q9BV86 whole entry, looked up): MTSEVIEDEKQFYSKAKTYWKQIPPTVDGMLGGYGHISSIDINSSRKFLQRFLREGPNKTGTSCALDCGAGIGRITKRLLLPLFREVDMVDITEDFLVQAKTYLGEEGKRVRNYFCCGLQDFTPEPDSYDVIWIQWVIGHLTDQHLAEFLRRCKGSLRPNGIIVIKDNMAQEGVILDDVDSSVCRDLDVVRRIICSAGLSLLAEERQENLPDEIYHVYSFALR
FH mod: Identification of activators of human fumarate hydratase by quantitative high-throughput screening; AID 1347055, 2019; FH coupled MDH/diaphorase resazurin fluorescence, 15 min; Fumarate hydratase, mitochondrial (Homo sapiens), P07954; 54,000 compounds, 0.22% hits; Potency, µM (top dose mostly 79.9 µM), usual class: inhibitors; further: the screen sought activators but most active calls are inhibition curves; nearly all actives have a fitted effect of over 45% in size
SKOV3 invasion: Primary qHTS assay for Inhibitors of ovarian cancer metastasis using an organotypic tumor microenvironment (TME) model | SKOV3ip1-GFP adhesion/invasion on 3D omental model, fluorescence | Potency, µM (series often up to 45.8 µM), most hits filed as inhibitors | 46,000 compounds, 0.1% hits | AID 1963576, 2024; further: nearly all actives have a fitted effect of over 65% in size
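A 3D layer of primary human omental fibroblasts, mesothelial cells, fibronectin and collagen I, grown 48 hr, received SKOV3ip1-GFP cells in serum-free medium plus compounds at 0.36-46 umol/L. After 2 hr RT and 16 hr 37 C, fixed adherent GFP cells were counted; normalized to DMSO and tomatine.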
p53null 32C tox: qHTS Screen for Compounds that Selectively Target Cancer Cells with p53 Mutations: Cytotoxicity of p53 Null Cells at the Permissive Temperature | Potency, µM (titrated, usually from 46.1 µM), actives largely listed as cytotoxic | H1299-neo p53 null cells, ATP luminescence, 24 h, 32C | 55,000 compounds, 0.62% hits; further: nearly all actives have a fitted effect of over 55% in size
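We seeded p53-null H1299-neo cells, incubated them overnight at 37C, and added compounds across a range up to 46 uM. After 24 hours at 32C, ATP reagent was applied for 20 min at room temperature and luminescence recorded.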
Large screens that a line does not name were inactive; ! = not confirmed by another sample; [ ] = remark or other dose. This is one part of a sample in which hits are shown more often than they occur. The call rests on the fitted dose curve; in most records, active means well fitted curve in the direction sought with a large enough effect; inconclusive means small, poorly fitted or top-dose-only effect, or another doubt; inactive means no such curve, though single readings can be large; an effect the other way counts as inactive or inconclusive.

Nc1cc(C(F)(F)F)ccc1S	NTMT1 inhibitor 8.91µM (no result: p53null 39C tox, SKOV3 invasion, p53null 32C tox)
CC1(C)CC[C@]2(C(=O)O[C@@H]3O[C@H](CO)[C@@H](O)[C@H](O)[C@H]3O)CC[C@]3(C)C(=CCC4[C@@]5(C)CC[C@H](OC6OC(C(=O)O)C(OC7OC(CO)C(O)C(O)C7O)C(O)C6O)C(C)(C)C5CC[C@]43C)C2C1 (some centres undefined)	none (no result: p53null 39C tox, SKOV3 invasion, p53null 32C tox)
CC(=O)O/N=C1\C(=O)N(Cc2cc(Cl)ccc2Cl)c2ccc(Cl)cc21	none (no result: p53null 39C tox, FH mod, SKOV3 invasion, p53null 32C tox)
CC(=O)Nc1sc2c(c1C#N)CCN(C(C)C)C2	none (no result: p53null 39C tox, FH mod, SKOV3 invasion, p53null 32C tox)
O=C(NCCc1nc2ccccc2n1CCOc1cccc([N+](=O)[O-])c1)C1CCCCC1	none (no result: p53null 39C tox, FH mod, SKOV3 invasion, p53null 32C tox)
O=C(Nc1ccc(N2CCN(c3ccc(F)cc3)CC2)c(C(=O)O)c1)c1cccs1	NTMT1 inhibitor 89.1µM
CN(CCO)C1CCN(c2ccc(Nc3ncc4c5ccnc(F)c5n(C5CCCC5)c4n3)nc2)CC1	NTMT1 inhibitor inconclusive (no result: p53null 39C tox, SKOV3 invasion, p53null 32C tox)
O=C(/C=C/Nc1ccccc1F)c1cccs1	p53null 32C tox 11.2µM (no result: p53null 39C tox, NTMT1 inhibitor, FH mod, SKOV3 invasion)
O=C(CN1C(=O)N/C(=C\c2cn(-c3cccc(C(=O)O)c3)cn2)C1=O)Nc1ccccc1Cl	none (no result: p53null 39C tox, FH mod, SKOV3 invasion, p53null 32C tox)
Cc1ccccc1Sc1ccc(/C=C2\SC(=S)NC2=O)cc1[N+](=O)[O-]	NTMT1 inhibitor 25.1µM, FH mod 28.2µM (no result: p53null 39C tox, SKOV3 invasion, p53null 32C tox)
O=C(Nc1ccc(C(=O)N2CCCCC2)cc1)c1nsc2ccccc12	p53null 39C tox 3.98µM, NTMT1 inhibitor 14.1µM, p53null 32C tox 3.98µM
CC(=O)Nc1cc(Oc2ccc3c(nc(Nc4ccc(F)cc4F)n3C)c2C)ccn1	none (no result: p53null 39C tox, FH mod, SKOV3 invasion, p53null 32C tox)
Cc1cccc(C)c1NC(=O)CCS(=O)(=O)c1ccc2c(c1)n(C)c(=O)c(=O)n2C	none
CC(C)(C)c1ccc(-c2nc(SCC(=O)Nc3ccc(Cl)cc3)[nH]c(=O)c2C#N)cc1	NTMT1 inhibitor 20µM, FH mod inconclusive
CC(=O)Nc1sc2c(c1-c1cccs1)CCNC2	none (no result: p53null 39C tox, FH mod, SKOV3 invasion, p53null 32C tox)
Nc1cc(C(F)(F)F)ccc1C(=O)O	none (no result: NTMT1 inhibitor, FH mod, SKOV3 invasion)
O=C(/C=C/Nc1ccc(F)cc1F)c1cccs1	p53null 32C tox 10µM (no result: p53null 39C tox, NTMT1 inhibitor, FH mod, SKOV3 invasion)
COc1ccccc1NC(=O)N1CCN(c2ccc3nnc(-c4ccc(F)cc4)n3n2)CC1	NTMT1 inhibitor 79.4µM
COCc1nn2cc(-c3ccc(C)cc3)nc2s1	p53null 39C tox 10µM, NTMT1 inhibitor inconclusive, p53null 32C tox 10µM
C=CC(C)(CC/C=C(\C)C(=O)OC)OC1OC(COC(=O)CC(C)(O)CC(=O)O)C(O)C(O)C1O (centres undefined)	none (no result: p53null 39C tox, SKOV3 invasion, p53null 32C tox)
O=c1c(O)c(-c2ccc(O)c(O)c2)oc2cc(O)ccc12	NTMT1 inhibitor 50.1µM!, FH mod 27.3µM![activator] (no result: p53null 39C tox, p53null 32C tox)
O=C(NCc1cccc(F)c1)c1ccc(NC(=O)c2nsc3ccccc23)cc1	p53null 39C tox 10µM, NTMT1 inhibitor 44.7µM, p53null 32C tox inconclusive
COc1ccc([S+](=O)([O-])Nc2ccc(-c3nc4ccccc4[nH]3)cc2)cc1OC	none (no result: p53null 39C tox, FH mod, SKOV3 invasion, p53null 32C tox)
CCS(=O)(=O)c1ccc2oc(-c3ccc4ccccc4c3)nc2c1	none (no result: p53null 39C tox, FH mod, SKOV3 invasion, p53null 32C tox)
CCOC(=O)c1ccc(NC(=O)c2nsc3ccccc23)cc1	p53null 39C tox 10µM, NTMT1 inhibitor inconclusive, p53null 32C tox 7.94µM
COc1ccccc1NC(=O)c1cc2cc3ccc(OC)c(Cl)c3nc2s1	NTMT1 inhibitor 39.8µM
CCOc1ccc(NC(=O)CSc2nnc(CNC(=O)C34CC5CC(CC(C5)C3)C4)n2CC)cc1	NTMT1 inhibitor 89.1µM
O=C(Nc1ccc(Cl)cc1)N1CCN(c2ccc3nnc(-c4ccccc4)n3n2)CC1	FH mod inconclusive
CNC(=O)c1ccc(NC(=O)c2nsc3ccccc23)cc1	p53null 39C tox 5.01µM, NTMT1 inhibitor 39.8µM, p53null 32C tox 6.31µM
COc1cc(O)c2c(=O)c(O)c(-c3ccc(O)c(O)c3)oc2c1	NTMT1 inhibitor 25.1µM (no result: p53null 39C tox, SKOV3 invasion, p53null 32C tox)
O=c1c(-c2ccc(O)cc2)coc2cc(O)ccc12	NTMT1 inhibitor inconclusive (no result: p53null 39C tox, p53null 32C tox)
O=C1CCCC2=C1C(c1[nH]ncc1Cl)NC(=NCc1ccccc1)N2 (centres undefined)	none (no result: p53null 39C tox, FH mod, SKOV3 invasion, p53null 32C tox)
CCc1ccccc1N1CC(c2nc3ccccc3n2CCOc2ccc(Cl)c(C)c2)CC1=O (centres undefined)	p53null 39C tox 17.8µM, FH mod inconclusive
O=C1CCCC2=C1C(c1ccccc1I)N=C(Nc1nc3ccccc3o1)N2 (centres undefined)	none (no result: p53null 39C tox, SKOV3 invasion, p53null 32C tox)
O=C(Nc1nc2c(F)cccc2s1)c1ccc2c(c1)OCCO2	p53null 39C tox inconclusive, p53null 32C tox 3.98µM
CCOC(=O)c1ccc(NC(=O)c2sc3ccccc3c2Cl)cc1	p53null 32C tox inconclusive
CCN(CC)CCCCn1c(-c2ccccc2)nc2c(NCc3ccccc3)nc(C)nc21	NTMT1 inhibitor 89.1µM (no result: p53null 39C tox, FH mod, SKOV3 invasion, p53null 32C tox)
CCCCc1ccc(NC(=O)c2cc3c(=O)n4ccccc4nc3s2)cc1	none
COc1ccc(Cl)cc1NC(=O)c1cc2c(=O)n3ccccc3nc2s1	p53null 39C tox 12.6µM, NTMT1 inhibitor inconclusive
CC(C)(C)OC(=O)N1CCN(c2ccc(NCc3ncc(-c4ccc(C#N)cc4)s3)cc2)CC1	none (no result: p53null 39C tox, FH mod, SKOV3 invasion, p53null 32C tox)
